In paper PMC5540273 (PLoS ONE, 2017):

How the values were obtained:
Conditions in all cases: concentration: 1 μM, replicates: in singlicate; n = 1
[1] = tested on: T1, RSK4(Kin.Dom.1-N-terminal)
T1 construct: gene RPS6KA6

[2] = tested on: T2, RSK4(Kin.Dom.2-C-terminal)
T2 construct: gene RPS6KA6

[3] = tested on: S6K1
[4] = tested on: SBK1
[5] = tested on: SGK2
[6] = tested on: SGK3
[7] = tested on: SGK
[8] = tested on: SIK2
[9] = tested on: SIK
[10] = tested on: SLK
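Further: KINOMEscan kinase panel screen.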

| Structure (SMILES) | %Inh [1] [%] | %Inh [2] [%] | %Inh [3] [%] | %Inh [4] [%] | %Inh [5] [%] | %Inh [6] [%] | %Inh [7] [%] | %Inh [8] [%] | %Inh [9] [%] | %Inh [10] [%] |
| --- | --- | --- | --- | --- | --- | --- | --- | --- | --- | --- |
| COc1ccc(NC(=O)c2ccoc2)cc1-c1ccc(C(=O)NCC2CC2)cc1 [GW810437] | 8 | 0 | 9 | 48 | 0 | 19 | 25 | 0 | 0 | 0 |
| O=C(Nc1n[nH]c2nc(-c3ccccc3O)ccc12)C1CC1 [SB-711880] | 51 | 28 | 26 | 0 | 31 | 8 | 30 | 58 | 0 | 49 |
| CC(=O)Nc1cn2nc(Oc3cccc(NC(=O)c4cccc(C(F)(F)F)c4)c3)ccc2n1 | 0 | 9 | 0 | 0 | 1 | 0 | 0 | 18 | 32 | 21 |
| COc1cc(Nc2nccc(N3CCC(NC(=O)Nc4ccc5c(c4)OCO5)C3)n2)cc(OC)c1OC (stereo not drawn) [GSK1379766] | 0 | 14 | 17 | 10 | 0 | 11 | 0 | 0 | 8 | 36 |
| CN(c1ccc(F)c(NC(=O)c2cccc(OC(C)(C)C#N)c2Cl)c1)c1ccc2nc(NC(=O)C3CC3)sc2n1 | 4 | 0 | 1 | 18 | 0 | 2 | 0 | 39 | 97 | 14 |
| COc1cccc(NC(=O)NCCNc2ccnc(Nc3ccc(F)cc3)n2)c1 [GSK1379879] | 0 | 0 | 0 | 40 | 12 | 2 | 3 | 4 | 0 | 7 |
| Cl.N#CCc1ccc(Nc2nccc(Nc3ccc(Oc4ccccc4)cc3)n2)cc1 [GW639905] | 0 | 0 | 0 | 13 | 0 | 90.1 | 0 | 0 | 0 | 0 |
| CCNc1nccc(-c2c(-c3ccc(F)cc3)ncn2C2CCN(C)CC2)n1 | 13 | 64 | 0 | 0 | 5 | 0 | 14 | 8 | 0 | 13 |
| CCOc1nccc(-c2c(-c3ccc(F)cc3)ncn2C2CCNCC2)n1 [SB-249175] | 41 | 83 | 16 | 46 | 34 | 12 | 29 | 4 | 2 | 71 |
